Measured values from PubChem BioAssay (NCATS).
Where “and” joins values, the source holds several entries; their conditions need not be identical. Equal entries are not always repeated. Results filed as inconclusive are left out. Calls of active or inactive are those of the source. Calls come from the whole dose curve; as a rule, active = well fitted curve in the direction sought with a large enough effect; inconclusive = small, poorly fitted or top-dose-only effect, or another doubt; inactive = no such curve, though single readings can be large; an effect the other way counts as inactive or inconclusive.

What was measured:
[1] = Viability qHTS for spleen associated tyrosine kinase inhibitor (SYKi) naive MV4-11 cells (AID 1963823); note: nearly all actives have a fitted effect of over 40% in size
How it was run: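 Compounds were dispensed acoustically onto plates, MV4-11 cells (SYKi-naive) added at 500 per well, and plates incubated 72 hr at 37 C. CellTiter-Glo was added and luminescence measured after 10 min.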

[2] = Cellular viability qHTS for adrenocortical cancer (ACC) cell line SW-13 (AID 1963989); settings: SW-13 ACC cells viability, CellTiter-Glo, 48 h; activity (max response): stronger effect = lower value; note: nearly all actives have a fitted effect of over 65% in size;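 for activity (max response): cells grown in serum-free medium with ITS supplement; % is set by controls: 0 for no effect and ±100 for the full control effect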
How it was run: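 Luminescent ATP read-out (CellTiter-Glo, 20 min at room temperature) measured metabolically competent SW-13 cells after 48 h compound treatment. Final concentrations spanned up to 46 uM; bortezomib served as positive control.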

[3] = Cellular viability qHTS for adrenocortical cancer (ACC) cell line NCI-H295R (AID 1963990); note: nearly all actives have a fitted effect of over 60% in size
How it was run: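 IC50 and maximal efficacy derive from four-parameter logistic modelling of titration curves, with reads scaled between DMSO-only wells (0%) and doxorubicin hydrochloride (100% inhibition). Compounds spanned up to 46 uM over 48 h.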
Potency is the fitted concentration of half-maximal effect.

CC1(C)OC(=O)Nc2ccc(Br)cc21
inactive: Potency [1] | activity (max response) [2] 14.6% | Potency [3]

NC[C@H]1O[C@H](O[C@H]2[C@H](O)[C@@H](O[C@H]3O[C@H](CO)[C@@H](O)[C@H](N)[C@H]3O)[C@H](N)C[C@@H]2N)[C@H](N)[C@@H](O)[C@@H]1O
inactive: Potency [1] | activity (max response) [2] -3.44% | Potency [3]

C[C@@H]1[C@H](O)[C@@H](C)/C=C/C=C/C=C/C=C/C=C/C=C/C=C/[C@H](O[C@@H]2O[C@H](C)[C@@H](O)[C@H](N)[C@@H]2O)C[C@@H]2O[C@](O)(C[C@@H](O)C[C@@H](O)[C@H](O)CC[C@@H](O)C[C@@H](O)CC(=O)O[C@H]1C)C[C@H](O)[C@H]2C(=O)O
inactive: Potency [1] | activity (max response) [2] -9.6% | Potency [3]

FC(F)(F)c1ccccc1-n1ccnc1
inactive: Potency [1] | activity (max response) [2] 17.5% | Potency [3]

COCCOC(=O)N1CCN(S(=O)(=O)c2cc(F)c(Oc3ccc(Cl)cc3)c(F)c2)C(C(=O)NO)C1 (configuration not stated)
active: Potency [1] 5.9 µM | Potency [2] 5.01 µM | Potency [3] 2.82 µM

CC(=O)Nc1ccc(O)cc1
inactive: Potency [1] | activity (max response) [2] -6.94% and -15.1% | Potency [3]

C[C@H](CCC(=O)O)[C@H]1CC[C@H]2[C@@H]3[C@H](O)C[C@@H]4C[C@H](O)CC[C@]4(C)[C@H]3CC[C@]12C
inactive: Potency [1] | activity (max response) [2] -16.1% | Potency [3]

COc1ccc(-c2cc(=S)ss2)cc1
inactive: Potency [1] | activity (max response) [2] -5.69% | Potency [3]

CN1CCN(Cc2ccc(Nc3ncc(Cl)c(Nc4ccccc4S(=O)(=O)N(C)C)n3)cc2)CC1
active: Potency [1] 0.006 µM | Potency [2] 0.75 µM | Potency [3] 0.237 µM
